# Only some compounds are listed: those with a hit (about 3.6% of all), similar ones and a draw of the others.
# APOBEC3A inh – human APOBEC3A DNA deaminase inhibition; AID 493011; P31941; inhibition, % at 20 µM; recombinant A3A, FAM/TAMRA ssDNA deamination fluorescence; 330,000 compounds, 0.41% hits;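 active = at least 40% inhibition at 20 µM here, with at most 30% in a related deaminase screen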;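 note: plate controls were A3A with DMSO for no effect and wells lacking A3A enzyme for full effect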
# PHOSPHO1 inh – PHOSPHO1 (human) inhibition; AID 1565; 290,000 compounds, 1.1% hits; Q8TCT1; inhibition, % at 13.3 µM; recombinant PHOSPHO1, absorbance phosphatase assay; in the data active = inhibition above about 60%
# Target sequence (Q8TCT1 whole entry, looked up): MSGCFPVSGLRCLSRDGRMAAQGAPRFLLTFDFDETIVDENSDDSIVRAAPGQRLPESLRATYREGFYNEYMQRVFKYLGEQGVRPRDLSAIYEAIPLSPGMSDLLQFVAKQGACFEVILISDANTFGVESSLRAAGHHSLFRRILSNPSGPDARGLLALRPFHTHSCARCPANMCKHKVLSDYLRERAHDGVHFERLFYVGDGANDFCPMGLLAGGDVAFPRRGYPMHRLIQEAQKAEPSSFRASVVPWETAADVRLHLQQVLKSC
# Wnt bcat act – activates Wnt/beta-catenin signaling in a reporter cell assay; activator, plate reader; activation, % at 9.35 µM; 300,000 compounds, 1.2% hits; AID 743398; in the data active = activation above about 30%, passing the limit was not always enough; inconclusive = no clear call, values can overlap the other calls;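 note: 0% = neutral control wells and 100% = positive control wells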
# esBAF inh – SWI/SNF esBAF complex inhibition | 350,000 compounds, 2% hits | AID 602393 | reporter increase, % at 12.5 µM | mouse ES cells, Bmi1-luciferase knock-in reporter, 24 h; 100% = twice the neutral-well signal; in the data active = activation above about 40%; inconclusive = no clear call, values can overlap the other calls;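 note: 0% = median of the plate's neutral control wells and 100% = double that signal; a rise in the Bmi1 reporter signal indicates esBAF inhibition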
# APOBEC3G inh – APOBEC3G (human) deaminase inhibition; 330,000 compounds, 0.28% hits; inhibition, % at 20 µM; recombinant A3G, ssDNA deamination FAM/TAMRA fluorescence; AID 493012;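 active = inhibition of at least 40% at 20 µM, with no more than 30% in the related APOBEC3A deaminase screen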;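 note: plate controls were DMSO wells with A3G for no effect and wells lacking A3G enzyme for full effect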
# MITF TRPM1 HTS – activators of MITF-driven TRPM1 promoter activity in SK-MEL-5 cells; 300,000 compounds, 0.75% hits; SK-MEL-5 TRPM1-promoter luciferase, 24 h; % of positive control, neutral wells = 0; activation, % at 12.5 µM;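 active = mean activation of at least 80% with every replicate also reaching 80%; inconclusive = mean reaches 80% but some replicate falls short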;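 note: 0% = neutral control wells and 100% = parthenolide positive control wells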
# An asterisk follows results filed as active; u = inconclusive; x = not tested or not shown.
SMILES,APOBEC3A inh,PHOSPHO1 inh,Wnt bcat act,esBAF inh,APOBEC3G inh,MITF TRPM1 HTS
COc1ccc(C(=O)/C=C/Nc2cc(C)ccn2)cc1,-6,37,-1,x,-4,x
C=CCn1c(-c2cccs2)nc2ccccc21,-1,42,-2,21,-3,19
O=C(NC1CCC1)[C@H]1[C@H](CO)[C@H]2Cn3c(ccc(C4=CCCCC4)c3=O)[C@H]2N1C(=O)C1CCOCC1,x,x,x,-4,x,x
COc1cc(OC)cc(C(=O)OCC(=O)NCc2ccco2)c1,3,x,47*,-4,4,-4
CC=Cc1ccc2n(c1=O)C[C@@H]1[C@@H](CO)[C@H](C(=O)NC3CCC3)N[C@H]21 (mixture of isomers),x,x,x,1,x,x
CCOC(=O)c1sc(=NC(=O)c2cccs2)n(C)c1C,0,-58,39*,25,-11,43
COc1cccc(NC(=O)c2ccc(OC(F)(F)F)cc2)c1,-3,x,37*,72*,-4,107*
c1ccc(-n2nnc3ccccc32)nc1,-19,17,x,61*,-8,76
CCN(CC)C(=O)c1cn(-c2ccccc2)nc1-c1ccc2c(c1)OCCO2,2,54,0,-1,4,0
C=CCn1c(=O)/c(=C/c2ccc(C)o2)s/c1=C(/C#N)C(=O)c1ccccc1,-2,83*,8,5,-5,12
O=C(C[C@@H]1C[C@@H]2c3cc(NC(=O)C4CCOCC4)ccc3O[C@@H]2[C@@H](CO)O1)NCc1ccccc1,x,x,x,-2,x,x
O=C(CSc1nnnn1C1CCCC1)c1ccc2c(c1)OCCO2,-4,44,u,81*,-4,74
O=C(c1cnn(-c2cccc(F)c2)c1)c1ccccc1O,1,20,37*,x,-10,46
CN(C(=O)COC(=O)CSCc1cccc(Cl)c1)c1c(N)n(Cc2ccccc2)c(=O)[nH]c1=O,10,x,-2,2,-1,1
O=C(C[C@@H]1C[C@H]2c3cc(NC(=O)NC4CCCC4)ccc3O[C@H]2[C@H](CO)O1)NCCc1ccccc1,x,x,x,5,x,x
CN1CCN(C(=O)C2CCC(=O)N(CCc3cccc(F)c3)C2)CC1 (stereo not drawn),0,8,-2,x,-3,-15
COc1ccc(NC(=O)CN(C)S(=O)(=O)c2cccs2)cc1,-3,7,-3,49*,-6,12
COc1cc(Cl)ccc1OCc1cc(C(=O)N2C[C@]3(C)C[C@H]2CC(C)(C)C3)no1,1,19,26,x,-7,125*
O=C(O)c1c(NC(=O)c2cccc3ccccc23)sc2c1CCC2,-1,-3,-6,4,0,x
O=C(Nc1ccc(F)c(Cl)c1)c1nsc(Cl)c1Cl,-3,-1,-3,60*,-7,67
CC(C)C#Cc1cnc2c(c1)C(=O)N([C@@H](C)CO)C[C@H](C)[C@@H](CN(C)Cc1cncnc1)O2,x,x,x,-5,x,x
COc1cccc(C(=O)Oc2ccccc2/C=C\C(=O)c2cc3ccccc3o2)c1,x,-9,152*,x,x,-17
CCCC(=O)c1ccc(N2CCC(C)CC2)c(F)c1,-2,-6,52*,x,-2,69
CN(C)CC(=O)Nc1ccc2c(c1)[C@@H]1C[C@@H](CC(=O)NCc3ccccn3)O[C@H](CO)[C@@H]1O2,x,x,x,-1,x,x
O=C(Nc1ccc(SC(F)F)cc1)c1ccc(F)cc1,9,5,17,x,-3,87*
SMILES,APOBEC3A inh,PHOSPHO1 inh,Wnt bcat act,esBAF inh,APOBEC3G inh,MITF TRPM1 HTS
C[C@H]1CN([C@@H](C)CO)C(=O)c2cccc(NC(=O)Nc3ccc4c(c3)OCO4)c2O[C@@H]1CN(C)S(=O)(=O)c1cccs1,x,x,x,44*,x,x
CC(=O)Nc1ccc(-c2nnc(SCC(=O)Nc3ccc4c(c3)oc3ccccc34)n2C)cc1,7,-14,27,53*,-4,x
FC(F)(F)c1cccc(Cc2noc(CN3CCCCC3c3ccccn3)n2)c1 (stereo not drawn),1,46,-7,9,-1,-8
CN1CCCC1CCNc1ccc2c(=O)c3ccccc3oc2c1 (stereo not drawn),4,-99,19,32,-3,89*
COc1ccc2cc(C[C@@H]3CC[C@@H](CO)O3)ccc2c1,1,x,21,67*,3,118*
Cc1noc(C)c1S(=O)(=O)Nc1ccc2c(c1)C(=O)N([C@H](C)CO)C[C@@H](C)[C@H](CN(C)Cc1ccc(C(=O)O)cc1)O2,x,x,x,-2,x,x
CCN(CC)C(=O)c1sc(NC(=O)c2ccc(Br)o2)c(C(=O)OC)c1C,0,0,-2,3,-1,1
CCN(CC)c1ccc(/C=N/NC(=O)c2ccc(Br)o2)cc1,0,9,0,x,-7,116*
O=C(C[C@H]1C[C@H]2c3cc(NC(=O)Nc4ccccc4F)ccc3O[C@H]2[C@@H](CO)O1)NCC1CC1,x,x,x,-3,x,x
